Laboratory results: PubChem BioAssay (NCI)
The panel holds about 83,000 compounds, 20% with a hit somewhere; the sample as a whole holds those more often.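 Single-concentration screen, 48 h exposure, 96-well plates. Endpoint: percent growth. Below 10 = active.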 Unmarked numbers belong to inactive results. The source made the active and inactive calls.

Experiments:
Assay in all cases: NCI-60 one-dose screen, 48 h (100 = growth as untreated, 0 = no growth, -100 = all killed)
Conditions in all cases: 10 µM unless noted
[1] = test system: DU-145 prostate
[2] = test system: K-562 leukemia
[3] = test system: MALME-3M melanoma
[4] = test system: MDA-MB-231 breast
[5] = test system: RXF 393 renal
[6] = test system: SF-268 CNS
[7] = test system: SF-295 CNS
[8] = test system: SF-539 CNS
[9] = test system: UACC-257 melanoma
[10] = test system: M14 melanoma
[11] = test system: HCT-15 colon
[12] = test system: HT29 colon
[13] = test system: SNB-75 CNS
[14] = test system: SNB-19 CNS
[15] = test system: U251 CNS
[16] = test system: PC-3 prostate
[17] = test system: SK-MEL-5 melanoma
[18] = test system: UACC-62 melanoma
[19] = test system: LOX IMVI melanoma
[20] = test system: SK-MEL-28 melanoma

COc1ccccc1NC(=O)N/C(N)=N/c1nc2ccccc2s1
growth [1]: 19.3% | growth [2]: 12.9% | growth [3]: 57.6% | growth [4]: 48.1% | growth [5]: 4.12% (active) | growth [6]: 49.5% | growth [7]: 39.2% | growth [8]: -31.5% (active) | growth [9]: 75.4% | growth [10]: 8.17% (active) | growth [11]: 16.5% | growth [12]: 8.24% (active) | growth [13]: 22.6% | growth [14]: 37.5% | growth [15]: 18.3% | growth [16]: 25% | growth [17]: 23.7% | growth [18]: 31.4% | growth [19]: 34.3% | growth [20]: 53.4%

N=C1C(c2nc(-c3ccc(Br)cc3)cs2)=C(O)CN1Cc1cccnc1
growth [1]: 11.9% | growth [2]: 49.8% | growth [3]: 34.1% | growth [4]: 78.7% | growth [5]: 67.1% | growth [6]: 38% | growth [7]: 37.2% | growth [8]: 60.5% | growth [9]: 81% | growth [10]: 69.3% | growth [11]: 87.5% | growth [12]: 65.4% | growth [13]: 15.5% | growth [14]: 75.9% | growth [15]: 56.7% | growth [16]: -6.43% (active) | growth [17]: 79.6% | growth [18]: 78.2% | growth [19]: 85.3% | growth [20]: 48.5%

COc1ccc(C(=O)Nn2c(NCC(=O)N3c4ccccc4Sc4ccccc43)nnc2-c2ccc(O)cc2)cc1
growth [1]: 116% | growth [2]: 114% | growth [3]: 98.1% | growth [4]: 101% | growth [5]: 117% | growth [6]: 111% | growth [7]: 107% | growth [8]: 117% | growth [9]: 94.9% | growth [10]: 91.7% | growth [11]: 96.9% | growth [12]: 98.2% | growth [13]: 115% | growth [14]: 111% | growth [15]: 97% | growth [16]: 97.6% | growth [17]: 104% | growth [18]: 104% | growth [19]: 98.4% | growth [20]: 119%

COc1cc(/C=C2\C(=O)ON=C2C)cc(OC)c1OC
growth [1]: 108% | growth [2]: 95% | growth [3]: 102% | growth [4]: 98.3% | growth [5]: 114% | growth [6]: 95.7% | growth [7]: 100% | growth [8]: 94.7% | growth [9]: 103% | growth [10]: 96% | growth [11]: 102% | growth [12]: 103% | growth [13]: 80.4% | growth [14]: 95.6% | growth [15]: 100% | growth [16]: 97.3% | growth [17]: 101% | growth [18]: 97% | growth [19]: 96.2% | growth [20]: 103%

COc1cccc(Nc2nccc(Nc3ccc4[nH]ncc4c3)n2)c1
growth [1]: -59.1% (active) | growth [2]: -9.77% (active) | growth [3]: -48.7% (active) | growth [4]: 15% | growth [5]: 18.4% | growth [6]: 26.3% | growth [7]: 16.2% | growth [8]: 13.9% | growth [9]: 11.2% | growth [10]: -74.2% (active) | growth [11]: -26.6% (active) | growth [12]: -58.3% (active) | growth [13]: 30.3% | growth [14]: 24.1% | growth [15]: -93.7% (active) | growth [16]: -81.2% (active) | growth [17]: -83.6% (active) | growth [18]: -56.7% (active) | growth [19]: -66.9% (active) | growth [20]: -42.6% (active)

CC(=O)N1C(=S)NC(=O)C1Cn1c(-c2ccccc2)nc2ccccc21 (stereo not given)
growth [1]: 110% | growth [2]: 101% | growth [3]: 101% | growth [4]: 90.4% | growth [5]: 96.5% | growth [6]: 99.2% | growth [7]: 105% | growth [8]: 97.1% | growth [9]: 107% | growth [10]: 103% | growth [11]: 98.3% | growth [12]: 107% | growth [13]: 76.2% | growth [14]: 93.3% | growth [15]: 101% | growth [16]: 97.8% | growth [17]: 99.1% | growth [18]: 91.5% | growth [19]: 95.8% | growth [20]: 106%

COc1ccc2cc(-c3cc(OC)c(OC)c(OC)c3)c(=O)oc2c1
growth [1]: 101% | growth [2]: 27.7% | growth [3]: 65.1% | growth [4]: 60.8% | growth [5]: 84.9% | growth [6]: 89.7% | growth [7]: 71.4% | growth [8]: 80.2% | growth [9]: 54.9% | growth [10]: 38.6% | growth [11]: 50% | growth [12]: 44.3% | growth [13]: 65% | growth [14]: 80.3% | growth [15]: 70.7% | growth [16]: 69.2% | growth [17]: 79.5% | growth [18]: 42% | growth [19]: 73.5% | growth [20]: 78.5%

Cc1ccc(CCC(=O)Nc2ncc(Cc3cc(Cl)ccc3Cl)s2)o1
growth [1]: 13.8% | growth [2]: 9.78% (active) | growth [3]: 41.5% | growth [4]: 12.4% | growth [5]: -8.55% (active) | growth [6]: 57.6% | growth [7]: 7.41% (active) | growth [8]: -16.4% (active) | growth [9]: 66.9% | growth [10]: 6.18% (active) | growth [11]: 12.5% | growth [12]: 4.92% (active) | growth [13]: -1.75% (active) | growth [14]: 21.7% | growth [15]: 18% | growth [16]: 23.6% | growth [17]: 7.9% (active) | growth [18]: 21.2% | growth [19]: 13.3% | growth [20]: 55.7%
